Rows were chosen to be rich in hits. Some 4.3% of all compounds tested hit in one or more screens of this group.
MITF TRPM1 HTS – activators of MITF-driven TRPM1 promoter reporter, primary screen, cell-based, SK-MEL-5, luciferase, single point; SK-MEL-5 TRPM1-promoter luciferase, 24 h; % of positive control, neutral wells = 0; activation, % at 12.5 µM; 300,000 compounds, 0.75% hits; AID 588334, 2011;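 active = mean activation of at least 80% with every replicate also reaching 80%; inconclusive = mean reaches 80% but some replicate falls short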;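 also: 0% = neutral control wells and 100% = parthenolide positive control wells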
MLL AF4-AF9 inh – inhibitors of AF4 peptide binding to AF9, primary screen, biochemical, AlphaScreen, biotin-AF4 peptide, FLAG-AF9, single point | inhibition, % at 10 µM | 350,000 compounds, 0.47% hits | AID 651704, 2012;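 active = every replicate reaching a set inhibition limit, whatever the replicate mean, cut at about 25% in these data; inconclusive = mean inhibition reaches that limit but some replicates miss it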;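 also: 0% = plate neutral control median and 100% = total signal loss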
Target sequence (P42568 whole entry, looked up): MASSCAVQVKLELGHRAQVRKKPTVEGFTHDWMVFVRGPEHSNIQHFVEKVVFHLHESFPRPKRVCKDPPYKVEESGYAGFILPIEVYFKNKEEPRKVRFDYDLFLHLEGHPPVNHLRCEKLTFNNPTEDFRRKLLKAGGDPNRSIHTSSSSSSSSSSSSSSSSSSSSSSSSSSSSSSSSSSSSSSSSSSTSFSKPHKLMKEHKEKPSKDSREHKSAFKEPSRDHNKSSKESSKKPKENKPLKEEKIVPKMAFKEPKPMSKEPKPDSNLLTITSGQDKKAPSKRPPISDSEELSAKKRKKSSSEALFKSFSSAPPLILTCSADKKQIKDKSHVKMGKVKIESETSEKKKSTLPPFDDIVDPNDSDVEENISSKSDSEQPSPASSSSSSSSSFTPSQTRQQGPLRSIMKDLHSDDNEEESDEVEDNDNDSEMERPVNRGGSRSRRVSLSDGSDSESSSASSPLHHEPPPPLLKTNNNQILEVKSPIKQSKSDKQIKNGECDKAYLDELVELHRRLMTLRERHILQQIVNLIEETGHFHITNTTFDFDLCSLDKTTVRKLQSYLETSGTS
esBAF inh – Bmi1 luciferase reporter increase in mESCs, primary screen, esBAF inhibitor project, mouse ES cells, Bmi1 luciferase knock-in, single point; 24 h; 100% = twice the neutral-well signal; reporter increase, % at 12.5 µM; 350,000 compounds, 2% hits; in the data active = activation above about 40%; inconclusive = no clear call, values can overlap the other calls;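 also: 0% = median of the plate's neutral control wells and 100% = double that signal; a rise in the Bmi1 reporter signal indicates esBAF inhibition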
SMARCA2 activ – SMARCA2 (BRM) function activators, primary screen, cell-based, luminescence, high throughput | MG213 cells, MMTV-luciferase reporter, dexamethasone, overnight | activation, % at 9.1 µM | 370,000 compounds, 1% hits; in the data active = activation above about 7.8%;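 also: 0% = vehicle wells and 100% = reference activator wells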
FGF22 binding – binders of human FGF22 protein, primary screen, FGF22 synaptogenesis inhibitor project, biophysical, thermal shift, single point. Fibroblast growth factor 22 (Homo sapiens), Q9HCT0. recombinant FGF22 thermal shift, SYPRO orange fluorescence; percent of sucrose octasulfate shift, DMSO zero. activity (Tm shift, normalised), % at 9.99 µM. 340,000 compounds, 1.5% hits;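 active = mean Tm shift, scaled 0 neutral to 100 positive control, at about 1.3% or above, every replicate too, limit read from the data; inconclusive = no clear call, values can overlap the other calls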
Wnt act – Wnt/beta-catenin pathway activators, primary screen, cell-based, plate reader, single point; 300,000 compounds, 1.2% hits; Wnt/beta-catenin reporter cell assay, activator; activation, % at 9.35 µM; in the data active = activation above about 30%, passing the limit was not always enough; inconclusive = no clear call, values can overlap the other calls;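 also: 0% = neutral control wells and 100% = positive control wells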
* marks the source's active call; other numbers are inactive results; ? = inconclusive; . = no result given.

SMILES | MITF TRPM1 HTS | MLL AF4-AF9 inh | esBAF inh | SMARCA2 activ | FGF22 binding | Wnt act
O=C(COC(=O)c1cccnc1Cl)NCc1cccs1 | -41 | -3 | -4 | -2 | 43* | -1
C[C@@H]1CN([C@H](C)CO)C(=O)c2cc(NS(=O)(=O)c3ccccc3)ccc2O[C@@H]1CN(C)Cc1ccc(C(=O)O)cc1 | . | -3 | 0 | . | 0 | .
Cn1c(=NC(=O)COc2ccccc2)sc2cccc(F)c21 | 63 | 2 | 57* | 3 | 0 | -2
Cc1ccc(-c2cc(C(=O)N/N=C/c3c(C)nn(C)c3C)c3ccccc3n2)cc1C | 37 | . | 48* | -1 | . | .
Cc1cc(NS(=O)(=O)c2ccc(NC(=O)c3ccc([N+](=O)[O-])s3)cc2)nc(C)n1 | -30 | 3 | -2 | 1 | 0 | 8
O=Cc1cccn1-c1cccnc1 | -14 | -2 | . | 7.9* | 0 | 0
CN(C)c1cccc(C(=O)NN2C(=O)NC3(CCCCC3)C2=O)c1 | 18 | 2 | 43* | 3 | 0 | 12
Cc1ccc(S(=O)(=O)N2C[C@H](O)COC[C@@H]3O[C@@H](CC(=O)NCc4ccc5c(c4)OCO5)CC[C@H]32)cc1 | . | 9 | 4 | . | 0 | .
Cc1ccc(S(=O)(=O)Nc2cccc3c2O[C@@H](CN(C)Cc2ccc(Cl)c(Cl)c2)[C@H](C)CN([C@@H](C)CO)C3=O)cc1 | . | -18 | -2 | . | -1 | .
CCOc1ccccc1C(=O)NCC(=O)OCc1csc(CC(=O)Nc2ccc(C)cc2)n1 | 25 | 0 | 56* | -1 | 0 | 5
O=C(O)c1cc(N/C(=N\S(=O)(=O)c2ccc(F)cc2)c2ccccc2)ccc1O | 5 | -15 | -3 | 2 | . | -1
COc1ccc(C#Cc2ccc([C@@H]3[C@@H](CO)N4CCCCN(Cc5ccccc5F)C[C@@H]34)cc2)cc1 | . | 2 | -4 | . | 0 | .
CCN1C(=O)CC(SC2CC(=O)N(CC)C2=O)C1=O (stereo unspecified) | 5 | 0 | 3 | -4 | 0 | 1
O=C(c1cc(-c2cccc(Cl)c2)on1)N1CCCC1 | 35 | -3 | 39 | 4 | 0 | 40*
Cc1ccc(S(=O)(=O)N(C)C[C@H]2Oc3ccc(NS(=O)(=O)c4cccs4)cc3C(=O)N([C@@H](C)CO)C[C@@H]2C)cc1 | . | -2 | -6 | . | 0 | .
Cc1ccc(-c2csc(Nc3ccc(S(N)(=O)=O)cc3)n2)o1 | 22 | 6 | . | 1 | 43* | 0
CCN1C(=C2C(=O)c3ccccc3C2=O)C=Cc2ccccc21 | . | . | 44* | 0 | . | .
CCN(Cc1cnn(C)c1)C(=O)c1ccc(OC2CCN(S(=O)(=O)N(C)C)CC2)cc1 | -8 | 0 | . | -5 | 44* | 0
O=C(CCCCCN1C(=O)c2ccccc2C1=O)Nc1ccccc1 | -6 | . | 0 | -3 | . | .
Cc1cc(-c2cc(C(=O)O)c3ccccc3n2)c(C)s1 | 7 | -2 | . | 2 | 44* | 0
Cn1c(SCc2ccccc2)nnc1-c1ccc2c(c1)OCO2 | 11 | . | 52* | 4 | . | -5
CN1CCC(=NNC(=O)c2cn(-c3ccccc3)nc2-c2ccccc2)CC1 | -8 | 0 | -3 | -4 | 43* | 2
Cc1ccc(Nc2n[nH]c(=S)s2)cc1C | . | -1 | 51* | 8 | 0 | 12
O=C(C[C@H]1CC[C@H](NC(=O)Nc2cc(F)ccc2F)[C@H](CO)O1)NCCCN1CCOCC1 | . | -2 | -3 | . | 0 | .
Cc1noc(C)c1S(=O)(=O)N(C)C[C@H]1OCc2ccccc2-c2ccccc2C(=O)N([C@@H](C)CO)C[C@H]1C | . | -1 | -1 | . | 0 | .
SMILES | MITF TRPM1 HTS | MLL AF4-AF9 inh | esBAF inh | SMARCA2 activ | FGF22 binding | Wnt act
O=C(O)c1ccc(N/N=C/c2cn(Cc3ccccc3F)c3ccccc23)cc1 | 73 | 7 | 54* | 2 | 0 | 13
Cc1csc(NC(=O)COc2ccc3c(c2)CCC3)n1 | 78 | 3 | 64* | 2 | 0 | 20
O=C1CNC(=S)N1CCc1ccc(O)c(O)c1 | . | 3 | . | -3 | 0 | 50*
C[C@@H]1CN([C@@H](C)CO)C(=O)c2cc(Br)cnc2O[C@@H]1CN(C)C(=O)c1ccccc1F | . | -1 | -4 | . | 0 | .
Oc1ccc(-c2cccc(-c3ccc(O)cc3)n2)cc1 | . | . | 48* | 0 | . | 25
CC(C)Cn1c(-c2cc(Br)ccc2F)nc2c1c(=O)[nH]c(=O)n2CC(C)C | -5 | 3 | -3 | 0 | 2.3* | 2
COc1ccc(NC(=O)CNC(c2ccccc2)c2ccccc2)cc1Cl | -9 | -4 | -2 | -2 | 0 | -2
CCCC(=O)Nc1nc2ccc(OCC)cc2s1 | 96* | 0 | 35 | 1 | 0 | 41*
CCC(=O)N(Cc1cc(=O)[nH]c2ccccc12)c1ccccc1OC | -8 | -2 | -1 | -3 | 0 | 0
CN1[C@@H]2Cn3c(ccc(-c4cccc(F)c4)c3=O)[C@H]1[C@@H](C(=O)NCc1ccccc1)[C@@H]2CO | . | -1 | 4 | . | 0 | .
O=C(Nc1ccc2oc(-c3ccccc3F)nc2c1)c1ncn[nH]1 | 3 | . | -3 | 1 | . | 52*
c1csc(-c2nc(CN3CCSCC3)cs2)c1 | -9 | 4 | -49 | 7 | 0 | 43*
C[C@@H]1CN([C@@H](C)CO)S(=O)(=O)c2ccc(C#CC(C)(C)O)cc2O[C@@H]1CN(C)C | . | 1 | -2 | . | 0 | .
Fc1cccc(NCc2cn3ccccc3n2)c1 | . | . | 60* | 4 | . | .
C[C@@H]1CN([C@@H](C)CO)C(=O)c2cccc(NC(=O)c3ccncc3)c2O[C@H]1CN(C)Cc1ccc(C(F)(F)F)cc1 | . | 1 | 7 | . | 0 | .
Cc1occc1C(=O)O/N=C(\N)c1ccccc1 | . | -2 | . | 5 | 0 | 10
c1ccc(CCn2nnc3ccccc32)cc1 | 98* | 11 | 31 | 1 | 0 | 54*
Cc1cc(C)c(OCC(=O)Nc2ccc3c(c2)OCO3)cc1C | . | . | 33 | 1 | . | .
CCCCCCCCN1CCS(=O)(=O)N(Cc2ccc(Cl)cc2)C(C(=O)OC)C1 (stereo unspecified) | . | . | . | 0 | . | .
COc1ccc(NC(=O)NC[C@@H]2CC[C@@H](Cc3ccc(-c4ccccc4)cc3)O2)cc1 | 25 | -2 | 21 | 0 | 1 | 14

Bioassay records from PubChem BioAssay.
